Data as given in publication PMC4336329 (PLoS ONE, 2015).
In all, about 310,000 compounds went through this assay and about 14,000 (4.5%) showed an effect of 50% or more. Effects have a minus sign here. What follows is part of a selection rich in strong results, with near analogues and random picks from the rest.

Target: human ether-à-go-go-related gene (hERG) potassium channel (human, UniProt Q12809)
Assay: primary screen, population patch clamp on CHO cells stably expressing hERG; higher = less effect of the substance
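Further: peak tail current of the secondary pulse compared with the same well before compound.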

human ether-à-go-go-related gene (hERG) potassium channel, sequence (Q12809 whole entry, looked up): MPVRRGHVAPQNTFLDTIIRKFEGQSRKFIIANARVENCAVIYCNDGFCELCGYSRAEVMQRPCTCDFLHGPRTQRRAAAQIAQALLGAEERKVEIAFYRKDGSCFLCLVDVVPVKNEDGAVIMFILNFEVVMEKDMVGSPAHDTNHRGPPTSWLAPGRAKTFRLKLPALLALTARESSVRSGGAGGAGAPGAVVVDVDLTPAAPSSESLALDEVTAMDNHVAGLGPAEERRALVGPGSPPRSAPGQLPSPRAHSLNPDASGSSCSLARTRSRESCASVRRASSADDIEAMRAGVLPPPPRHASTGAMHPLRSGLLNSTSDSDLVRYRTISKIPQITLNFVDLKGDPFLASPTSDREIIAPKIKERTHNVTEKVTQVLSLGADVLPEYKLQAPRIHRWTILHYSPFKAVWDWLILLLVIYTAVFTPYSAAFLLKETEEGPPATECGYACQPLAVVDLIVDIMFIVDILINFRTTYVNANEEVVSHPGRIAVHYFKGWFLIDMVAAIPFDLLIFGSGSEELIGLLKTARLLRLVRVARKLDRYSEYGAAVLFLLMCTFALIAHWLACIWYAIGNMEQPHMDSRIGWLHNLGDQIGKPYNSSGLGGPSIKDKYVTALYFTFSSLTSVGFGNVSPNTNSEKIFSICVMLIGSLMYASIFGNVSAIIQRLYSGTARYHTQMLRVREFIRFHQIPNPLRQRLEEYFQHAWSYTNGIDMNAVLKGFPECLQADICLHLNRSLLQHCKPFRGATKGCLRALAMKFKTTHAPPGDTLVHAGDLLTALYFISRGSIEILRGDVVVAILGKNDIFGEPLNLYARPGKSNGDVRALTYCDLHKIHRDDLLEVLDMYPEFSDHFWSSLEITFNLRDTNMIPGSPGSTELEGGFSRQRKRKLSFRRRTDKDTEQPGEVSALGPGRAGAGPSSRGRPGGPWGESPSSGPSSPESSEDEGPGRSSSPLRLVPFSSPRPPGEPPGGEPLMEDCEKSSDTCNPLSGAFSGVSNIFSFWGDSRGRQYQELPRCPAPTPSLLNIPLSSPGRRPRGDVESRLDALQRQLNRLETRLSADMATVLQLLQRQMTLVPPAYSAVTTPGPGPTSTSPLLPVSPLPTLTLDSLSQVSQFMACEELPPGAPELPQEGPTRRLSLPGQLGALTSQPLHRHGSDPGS

Compound | hERG current change (%, negative = inhibition) at 10uM [%]
CCc1ccc(C(C(=O)NC2CCCC2)N(C(=O)/C=C/C(=O)Nc2cc(C)on2)c2ccccc2C)cc1 (stereo not drawn) | 9.58
CCOc1cc(CN2CCCCC2)ccc1OC | -8.28
CCOC(=O)c1oc2ccccc2c1CN1CC(C)OC(C)C1 (stereo not drawn) | -0.576
CN(C)CC1CCCCC1OC(=O)/C=C/c1ccccc1.Cl (stereo not drawn) | -33.2
COc1cccc(-n2cc(CNCc3cn(C)nc3-c3ccccc3F)cn2)c1 | -19.3
CN1CCN(CCCNC(=O)CCC(=O)N2CCOc3ccccc32)CC1 | 5.46
O=C(NCCC(=O)N1CCN(C(=O)c2ccco2)CC1)c1ccc(Br)cc1 | -28.6
CCOc1ccc(C(=O)C2CCN(C(=O)c3ccccc3C(=O)O)CC2)cc1 | -5.42
NC(=O)CC(NC(=O)Cc1ccc(Br)cc1)c1ccc(N2CCN(c3ccccn3)CC2)c([N+](=O)[O-])c1 (stereo not drawn) | 17.2
COc1ccc(CCC(C)NCC(C)c2ccccc2)cc1 (stereo not drawn) | -48.3
CC1CCC(NS(=O)(=O)c2ccc(N3CCCC3=O)cc2)CC1 (stereo not drawn) | 1.51
O=C(COC(=O)c1cccc(-n2cnnn2)c1)c1ccc(F)cc1 | -0.561
Cc1ccc(C(OCC(O)CNC(C)c2ccccc2)c2ccccc2)cc1 (stereo not drawn) | -58.2
CCNC(=O)C(=O)N/N=C/c1cc([N+](=O)[O-])ccc1O | 4.32
CCOc1ccccc1NC(=O)N1CCC(n2nnc3cc(C)ccc32)CC1 | -53.9
CCc1ccc(NC(=O)C2CCN(S(=O)(=O)c3ccc4c(c3)NC(=O)C(C)S4)CC2)cc1 (stereo not drawn) | 19.2
CC(Oc1ccccc1)C(=O)NC1C(=O)N2C1SC(C)(C)C2C(=O)[O-].[K+] (stereo not drawn) | 35.9
CC(C)CN(C(=O)COC(=O)c1ccc(-c2ccccc2)cc1)C1CCS(=O)(=O)C1 (stereo not drawn) | 17.5
Cc1noc(C)c1COC(=O)[C@@H](NC(=O)c1ccccc1Cl)C(C)C | 5.09
CCCN(Cc1nnc(-c2ccccc2Cl)o1)C(=O)COc1ccc(Cl)cc1 | -60.5
Cc1cccc(-c2nc(CS(=O)CC(=O)N3CC(C)CC(C)C3)c(C)o2)c1 (stereo not drawn) | -25.3
O=C(CN1CCC(O)(c2ccc(F)cc2)CC1)NCc1ccc(F)cc1 | -34.2

Compound | hERG current change (%, negative = inhibition) at 10uM [%]
COc1ccccc1CNS(=O)(=O)c1ccc2c(c1)NC(=O)CS2 | -1.59
Cc1ccc(S(=O)(=O)N/N=C/c2ccc(OCC(=O)Nc3ccccc3Cl)cc2)cc1 | 1.73
Cc1cc(N2CCN(C(=O)c3cccs3)CC2)c(F)cc1[N+](=O)[O-] | -67
Cc1cc(C)cc(C(=O)OCC(=O)N2CCCC2)c1 | 9.79
COc1ccc(C2CC(c3cccs3)=NN2C(=O)CN2CCCCC2)cc1 (stereo not drawn) | -71.9
Cc1c(N=C/C=C2\N(C)c3ccccc3C2(C)C)c(=O)n(-c2ccccc2)n1C | -53.7
CCNc1nc(CC)nc2c1oc1ccccc12.Cl | -11.5
Cc1ccc(CN2CCN(Cc3ccccc3)C(CCO)C2)s1 (stereo not drawn) | -62.8
Cc1nc2ccccc2c(=O)n1NC(=O)c1cccc(Cl)c1 | 13
O=C(c1ccccc1Cl)N1CCC(c2nc3c(nnn3Cc3ccco3)c(=O)[nH]2)CC1 | -22.1
CCOc1ccc(NS(=O)(=O)c2ccc(C(=O)NCCCN3CCCC3=O)cc2)cc1 | 7.23
Cc1ccccc1S(=O)(=O)Cc1ccc(C(=O)NCCN(C)Cc2ccccc2)o1 | -48.5
COc1ccc(CCN(C)C(=O)C2CCN(Cc3cccc(OC)c3OC)CC2)cc1OC.O=C(O)C(=O)O | -3.13
COc1cc(/C=C(\C#N)C(=O)Nc2ccccc2)ccc1OCCN1CCOCC1 | -21.7
Cc1cccc(CC(=O)N2CCN=C2SCc2ccc([N+](=O)[O-])cc2)c1 | -11.8
O=S(=O)(c1ccc2ccccc2c1)N1CCN(S(=O)(=O)N2CCOCC2)CC1 | -0.31
CCCNc1c(NS(=O)(=O)c2ccc(C(C)(C)C)cc2)c(=O)oc2ccccc12 | 10.8
O=C(Nc1ccc(O)cc1)C1CCCO1 (stereo not drawn) | 16.4
COc1ccc(CCNC(=O)c2ccc(CN3CCC(Cc4ccccc4)CC3)cc2)cc1 | -15.6
CC(C)(C)N(Cc1cc2ccccc2[nH]c1=O)C(=O)C1CCCCC1 | -11.9
CN1CCc2cc3c(cc2[C@H]1[C@@H]1OC(=O)c2c1ccc1c2OCO1)OCO3 | 7.02
CCCCN(CCCC)C(=O)CCS(=O)(=O)c1ccc2c(c1)n(C)c(=O)c(=O)n2C | -69.2

Compound | hERG current change (%, negative = inhibition) at 10uM [%]
Cc1ccc(S(=O)(=O)N(C)/N=C/c2ccc(C(=O)O)cc2)cc1 | -7.51
O=C(c1ccc(N2CCN(C3CC(=O)N(Cc4cccs4)C3=O)CC2)cc1)c1cccnc1 (stereo not drawn) | -73.5
COc1cc2c(C(=O)N3CCOCC3)c(CSc3ccccc3)n(C)c2cc1Br | -6.35
O=C(COc1ccccc1Cl)NCCCNC(=O)c1cnccn1 | 5.28
COCCNC(=O)C1CCC(CNS(=O)(=O)c2c(C)cc(C)cc2C)CC1 (stereo not drawn) | 7.72
CCC(C)C(NC(=O)c1ccccc1NC(=O)c1ccc(OC)cc1)C(=O)NCCCn1ccnc1 (stereo not drawn) | -1.96
COC(=O)c1nn(-c2ccccc2)c(Cl)c1/C=N/OCc1ccc(Cl)cc1Cl | 20.6
O=C(OCc1nnc(-c2ccccc2)o1)C1CC(=O)N(c2ccccc2)C1 (stereo not drawn) | -21.5
COc1ccc(S(=O)(=O)N2CCOCC2)cc1C(=O)N(C)Cc1ccccc1F | -37.8
Cc1ccc(S(=O)(=O)/N=C(\Sc2ccccc2)c2ccccc2)cc1 | 14.1
CCCc1cc(=O)[nH]c(SC/C=C/c2ccccc2)n1 | 9.33
COCCN(C(=O)CSc1nnc(-c2ccccc2C)n1C)c1c(N)n(Cc2ccccc2)c(=O)[nH]c1=O | 38.4
O=C(NCc1ccco1)c1noc2c1CCCC2 | -3.59
CCN(CC)S(=O)(=O)c1ccc(N2CCOCC2)c(NCC(=O)Nc2ccc(F)cc2)c1 | 12.3
O=C(c1noc2c1CCCC2)N1CCN(c2ccccc2)CC1 | -17.6
COc1ccc(-n2cc(CNCCc3nc(C)cc(C)n3)c(-c3ccccc3Cl)n2)cc1 | -62.6
CCOC(=O)C1(Cc2cccc(OC)c2)CCN(C(C)CC(C)(C)O)CC1 (stereo not drawn) | -28.5
CC(C)(C)OC(=O)N1CCC(c2c(C(=O)N3CCN(C4CCCCC4)CC3)cnn2-c2ccccc2)CC1 | -54.7
CC(C)OCCCn1c(=NC(=O)c2ccncc2)c(C#N)cc2c(=O)n3ccccc3nc21 | -74.2
COc1cccc(NC(=S)N(CCCN2CCCC(C)C2)Cc2cccs2)c1 (stereo not drawn) | -67.4
CCOCCCNC(=O)c1cc2cc3cc(OC)ccc3nc2o1 | -7.74
Cc1ccc(-c2nn(-c3ccccc3)cc2C(=O)NCCCN2CCCC2=O)cc1 | -17.1

Compound | hERG current change (%, negative = inhibition) at 10uM [%]
CCN(C(=O)COC(=O)c1cn(-c2ccccc2)nc1-c1ccccc1)C1CCS(=O)(=O)C1 (stereo not drawn) | -75.9
COc1ccc(CCNC(=O)c2cc(=O)n(C)c(=O)n2C)cc1OC | -0.242
CN1CCN(CCC(=O)Nc2ccc(OCc3ccccc3)cc2)CC1 | -41.6
O=C(CCCn1c(SCc2ccccc2F)nc2ccccc2c1=O)NCC1CCCO1 (stereo not drawn) | -14
CC(C)CC(=O)NS(=O)(=O)c1ccc(NS(C)(=O)=O)cc1 | 11.7
COc1ccc(Cl)cc1NC(=O)c1ocnc1C | 10.1
CCOC(=O)N1CCN(Cc2nc(N)nc(Nc3ccc(C)cc3C)n2)CC1 | -16.7
COc1ccc(-n2c(CNc3ccc(C)cc3)nnc2SCC(=O)Nc2nc(-c3ccccc3)cs2)cc1 | -23.1
COCCCN(C(=O)CSCC(=O)Nc1cccc(C)c1)c1c(N)n(Cc2ccccc2)c(=O)[nH]c1=O | 11.3
O=C(c1cc(-c2ccccc2)nc2ccccc12)N1CCN(c2ccccn2)CC1 | -27.6
C=C1c2ccccc2NC(=S)N1Cc1ccc2c(c1)OCO2 | 27.5
NC(=O)NC(=O)CSc1nnc(-c2ccco2)n1Cc1ccccc1 | 5.78
Cc1sc(NC(=O)C2=COCCO2)nc1-c1ccc(Cl)cc1 | 13
CC(=O)n1cc(N(C(=O)CCl)c2ccc([N+](=O)[O-])cc2)c2ccccc21 | -57.1
C/C(=N\NC(=O)c1cc(-c2cccc([N+](=O)[O-])c2)n[nH]1)c1ccc(F)cc1 | 8.28
O=S(=O)(c1ccc(Cl)cc1)N1CCC(c2nc3ccccc3[nH]2)CC1 | 1.05
CN1CCN(C(=O)C2=C[C@H](c3ccc4c(c3)OCO4)C[C@H](OCCCCO)O2)CC1 | -8.06
N/C(=N\OC(=O)c1ccc2ccccc2c1)c1ccccn1 | 28.3
O=C(Cc1cccs1)Nc1nnc(SCC(=O)NC2CCCCC2)s1 | 7.84
CSc1ccc(/C=C(\NC(=O)c2ccccc2)C(=O)NCCN2CCOCC2)cc1 | -63.7
COc1ccc(N2CCN(CC(O)COCCOc3ccc(Br)cc3)CC2)cc1.Cl (stereo not drawn) | -69.1
